Drawing on paper PMC12136788, this text covers binding signal for 15 molecules.

Positions count from the first letter of the chain named. Over roughly 5,800 sequences, “enrichment r” has its median near 0.68; the highest 2% begin near 11. What follows is part of a selection rich in the highest values, with near analogues and random picks from the rest.

B1: chr1:203709306:203709407:+|CDS|ENSG00000058668|msi1|total|mutant (ssRNA)
RNA: GGGAGUUCUACAGUCCGACGAUCUCCAGAGAAGGAGGGAGGCCUGCCUCGGCAGGUGGGCAACAAGACCGAGUGUGCUCUGCCCGGCUUUGUCACAGAUCUGAAGCAGGAUUAUCAGGCUGUGCGUAAUGAAGUGCCCGAGGACAACAGAGGAUUGAGCAUCA
B2: chr1:225789428:225789553:+|3pUTR|ENSG00000143742|unk|FALSE|unique (ssRNA)
RNA: GGGAGUUCUACAGUCCGACGAUCUUAGAGAAAGUGUUGGGACAGAAAGUACUUUAUGUAACUAAGUGGGCUGUUCAGAAGCUUAGAGGUCAUUUUUUGUAAUUUUCUUUUUAAUUACUUUAGAGAGCUAGGGAUGCAAAUGUUCAACAGAGGAUUGAGCAUCA
B3: chr22:27980698:27980799:-|3pUTR|ENSG00000100154|unk|total|mutant (ssRNA)
RNA: GGGAGUUCUACAGUCCGACGAUCUAACCAUUAAUUUAUUUUAUAAAGAAAGGAAAUGCUGAAAGUCGUAUCCGUACUGAGUUCCGUUGGAGAAUUCCGAUAAGUAAGUAUCUUUCCGGUAAUUCUAAAAUUAAAAUCCUACCCCAACAGAGGAUUGAGCAUCA
B4: ENSG00000124766:be:win_3501|3pUTR|ENSG00000124766|bound_else_gene|NA|bound_elsewhere_windowed (ssRNA)
RNA: GGGAGUUCUACAGUCCGACGAUCAACUUGUAAACCACAUCUUUUUUGCACUUUUUUUAUAAGCAAAAACGUGCCGUUUAAACCACUGGAUCUAUCUAAAUGCCGAUUUGAGUUCGCGACACUAUGUACUGCGUUUUUCAUUCUCAACAGAGGAUUGAGCAUCA
B5: chr10:60791946:60792061:+|CDS|ENSG00000170312|unk|FALSE|unique (ssRNA)
RNA: GGGAGUUCUACAGUCCGACGAUCGUCAGCUCGUUACUCAACUCCAGUUGACAUUUGGAGUAUAGGCACCAUAUUUGCUGAACUAGCAACUAAGAAACCACUUUUCCAUGGGGAUUCAGAAAUUGAUCAACUCUUCAGGAUUUUCAACAGAGGAUUGAGCAUCA
B6: chr19:13098382:13098626:+|3pUTR|ENSG00000008441|msi1|FALSE|unique (ssRNA)
RNA: GGGAGUUCUACAGUCCGACGAUCACGCAGUAUAUACGAGUAUCUCUAUAUAUAGUACUAAUGGAUUUGGUGUGCUUCCCCCUUAGCGUCCCCCUCCCUCUGCUCCUCCUCCUUCAGCCUGGUCUCCCCCUCUUCUCUGCCCUCCAACAGAGGAUUGAGCAUCA
B7: chr2:15946816:15946917:+|3pUTR|ENSG00000134323|unk|FALSE|unique (ssRNA)
RNA: GGGAGUUCUACAGUCCGACGAUCUAUAUGCCUUUUUCCUAGCCUGUUUCUUCCUGUUAAUGUAUUUGUUCAUGUUUGGUGCAUAGAACUGGGUAAAUGCAAAGUUCUGUGUUUAAUUUCUUCAAAAUGUAUAUAUUUAGUGCUCAACAGAGGAUUGAGCAUCA
B8: ENSG00000006432:stop:overlap|stop_codon|ENSG00000006432|stop_codon|NA|stop_codon (ssRNA)
RNA: GGGAGUUCUACAGUCCGACGAUCGAGCGGAACUGAACACACACAGGCCUGCCCCUUAUGAGAUCCAGCAGGAGUUCUGGUCUUAGCACGAAAAGGAUUGGGGCGGGCAAGGGGGACAGCCAGCGGAGAUGAGGGGAGCUGGCGCAACAGAGGAUUGAGCAUCA
B9: chr6:149410404:149410522:+|3pUTR|ENSG00000055208|unk|FALSE|bound_elsewhere (ssRNA)
RNA: GGGAGUUCUACAGUCCGACGAUCUUAUAUUUCUAUAUGUAUAGUGUAAUAGCCUUUUGUUAACUAAUUUUCUUUUUUCCUUUUAGUAAUUAAGCACGAUCAUGUCCCUUUUUAAGCCUUACCUGAGAGGAACAAUGCCUUAAACAACAGAGGAUUGAGCAUCA
B10: chr10:52765379:52768136:-|three_prime_utr|ENSG00000165471|control|control|control (ssRNA)
RNA: GGGAGUUCUACAGUCCGACGAUCUUGUUCCUUUUGUGGGCAAUCACUAAAAAUGAUCACUAACAGCACCAACAAAGCAAUAAUAGUAGUAGUAGUAGUUAGCAGCAGCAGUAGUAGUCAUGCUAAUUAUAUAAUAUUUUUAAUCAACAGAGGAUUGAGCAUCA
B11: chr17:142788:147440:-|three_prime_utr|ENSG00000272636|control|control|control (ssRNA)
RNA: GGGAGUUCUACAGUCCGACGAUCGAGACCUCAGCACCUGCCCAGGGGAAGGGGACACGCCCAUCUGGGAGCAAAGACCCUUCUAGAGGCCAGCCCCGGCUGAGAGGACAGGAGUGUGGGGGCGCCUUGGCGGACAGUGGGAACCAACAGAGGAUUGAGCAUCA
B12: chr6:132743869:132744491:-|three_prime_utr|ENSG00000112303|control|control|control (ssRNA)
RNA: GGGAGUUCUACAGUCCGACGAUCAUGUGGGACCAGCAAUUCAGCAAUAACUUACCUGCUAAUAUUCAUAUUAUUAAUGAUCAUAGCUUUGCAAAAUAUUGUAAUGUUAUAGGGCGUCUCUUUAUCACUCAGCUUCUGCAUCAUCAACAGAGGAUUGAGCAUCA
B13: chr16:1487315:1487970:-|CDS|ENSG00000251692|control|control|control (ssRNA)
RNA: GGGAGUUCUACAGUCCGACGAUCGGGGGAGCUGGCGCAGCUCAAGGCCUGGGUGAGGAAGCUGCAGCGCCGAGGCCGGAAAGUAGACACGCGGCUGCGGGCCUUGGACCUCACCCUGGGCGAGAGGAGCCAGCAGCGGGCCCGCAACAGAGGAUUGAGCAUCA
B14: chr6:149410404:149410522:+|3pUTR|ENSG00000055208|unk|total|mutant (ssRNA)
RNA: B9 RNA with U41C, A42C, U49C, A50C, U83C, A84C
B15: chr3:112140897:112141281:-|three_prime_utr|ENSG00000172139|control|control|control (ssRNA)
RNA: GGGAGUUCUACAGUCCGACGAUCACUUUUUGCAAAAUUUCCUUGAUUUAAAAUAUUUGUUAUUUUAAAUAUACAAAACAUUUUAGAAAAUCUUAGAGUAAAUUUUAGUCUUAAAGCCAGAAAAUAAGUUUAUAGCCAUCUAGACAACAGAGGAUUGAGCAUCA

For the assay, the target named is T1, UNK ZnF1-6 (called full-length) (human, UniProt Q9C0B0 30-357).
T1 sequence: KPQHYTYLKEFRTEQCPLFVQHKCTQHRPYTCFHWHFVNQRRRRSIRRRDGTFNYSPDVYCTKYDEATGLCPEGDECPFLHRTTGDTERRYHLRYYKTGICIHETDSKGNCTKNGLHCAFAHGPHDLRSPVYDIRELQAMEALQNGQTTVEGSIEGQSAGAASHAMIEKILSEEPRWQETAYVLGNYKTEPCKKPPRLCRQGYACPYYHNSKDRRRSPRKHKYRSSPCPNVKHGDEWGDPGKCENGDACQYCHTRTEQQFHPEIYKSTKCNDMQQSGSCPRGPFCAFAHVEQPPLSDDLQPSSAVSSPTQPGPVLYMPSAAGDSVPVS
Put plainly: nsRBNS (natural sequence RNA bind-n-seq); RBNS binding buffer (assumed for nsRBNS): 25 mM Tris pH 7.5, 150 mM KCl, 3 mM MgCl2, 0.01% Triton X-100, 500 ug/ml BSA, 20 U/ml SUPERase-In, 4 C; UNK is unkempt and MSI1 is Musashi-1; names of the RNAs are library labels; protein concentration not given here; high values mean tight binding.
Consider B1, for which the binding signal was found to be 0.691 enrichment R. As for B2, the figure is 1.53 enrichment R; as for B3, 0.76 enrichment R; as for B4, 0.497 enrichment R. As for B5, the figure is 0.452 enrichment R; as for B6, 1.99 enrichment R. B7 displayed a binding signal of 1.93 enrichment R. For the molecule B8, the binding signal is 11.7 enrichment R. In turn, B9 registered a binding signal of 66 enrichment R. Regarding B10, the binding signal is 16.5 enrichment R. The value for B11 was 0.805 enrichment R; that for B12 was 0.744 enrichment R. Regarding B13, the binding signal was 0.727 enrichment R. As for B14, the figure is 4.24 enrichment R. As for B15, the figure is 2.83 enrichment R.
